The record followed here is PubChem BioAssay (EPA / NIEHS).

Assay [1] can be described thus: ATG_GLI_CIS: Attagene CIS-FACTORIAL HepG2 Assay for human Zinc Finger Protein GLI1 (AID 2282945). The settings on record: HepG2, Attagene cis-factorial reporter mRNA, GLI element; actives raise or lower the signal. In outline:
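Bidirectional curve fits relative to DMSO, using reporter mRNA levels from RT-PCR plus capillary electrophoresis. Cells were HepG2 transiently carrying cis-regulated reporter constructs, harvested 24 h after dosing.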

Assay [2] concerns the target Bile acid receptor (Homo sapiens) (UniProt Q96RI1). Briefly: ATG_IR1_CIS: Attagene CIS-FACTORIAL HepG2 Assay for human Nuclear Receptor Subfamily 1 Group H Member 4 (NR1H4), IR1 submotif (AID 2282946). The settings on record: IR1 reporter transcription, actives raise or lower the signal. In a few lines: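 Cells (human HepG2) carry transiently transfected cis-promoter reporter transcription units. Compounds are incubated 24 h, total RNA is reverse-transcribed and amplified, and labelled fragments are resolved by capillary electrophoresis. Curves use DMSO as baseline.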

Assay [3] is described as follows: ATG_GRE_CIS: Attagene CIS-FACTORIAL HepG2 Assay for human Glucocorticoid Response Elements (GRE) (AID 2282947). The settings on record: HepG2 GRE cis-reporter, Attagene multiplex mRNA; actives raise or lower the signal. In a few lines: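 Transient MRTU transfection of human HepG2 liver cells; cis-regulated reporters report endogenous factors. 24 h dosing → RNA isolation → RT-PCR → 6-FAM primer extension → HpaI cut → CE fragment analysis. Bidirectional fit, DMSO negative control.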

Assay [4] can be described thus: ATG_ISRE_CIS: Attagene CIS-FACTORIAL HepG2 Assay for human Interferon Regulatory Factor 1 (IRF1) binding to an Interferon-Stimulated Response Element (ISRE) (AID 2282948). The settings on record: HepG2 ISRE cis-reporter (Attagene), mRNA transcription readout; actives raise or lower the signal. In outline: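 Quantitation relies on labelled RT-PCR fragments separated by capillary electrophoresis. Human HepG2 cells bearing cis-promoter reporter constructs were treated 24 h; DMSO served as baseline for bidirectional fitting.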

Assay [5] can be described thus: ATG_M_32_CIS: Attagene CIS-FACTORIAL HepG2 Assay for M32 Transcription Factor (Internal Marker) (AID 2282949).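 Further: background control marker of the multiplexed CIS panel rather than a real target.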 The settings on record: HepG2 Attagene cis-factorial M32 reporter, mRNA; actives raise or lower the signal. In outline:
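Fluorescent capillary electrophoresis peaks of HpaI-digested, FAM-labelled RT-PCR reporter products give the signal. Source: transiently transfected human liver HepG2 cells, 24 h after chemical dosing; bidirectional fitting against DMSO.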

Assay [6] is described as follows: ATG_M_06_CIS: Attagene CIS-FACTORIAL HepG2 Assay for M06 Transcription Factor (Internal Marker) (AID 2282950). The settings on record: HepG2 Attagene CIS-FACTORIAL M06 internal marker reporter; actives raise or lower the signal. In outline:
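Serves as a background control readout. Transfected HepG2 exposed to compounds for 24 h, then reporter transcripts quantified by fluorescent RT-PCR and capillary electrophoresis. Both directions fitted against DMSO baseline.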

The target of assay [7] is Hepatocyte nuclear factor 6 (Homo sapiens) (UniProt Q9UBC0). Briefly: ATG_HNF6_CIS: Attagene CIS-FACTORIAL HepG2 Assay for human Hepatocyte Nuclear Factor 6 (HNF6) (AID 2282952). The settings on record: HepG2 Attagene cis-factorial HNF6 reporter transcription; actives raise or lower the signal. In outline:
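Reporter mRNA induction or loss in HepG2 after 24 h exposure; transient cis-MRTU transfection; fragments quantified by capillary electrophoresis; bidirectional analysis, DMSO as negative control.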

Assay [8] concerns the target Heat shock factor protein 1 (Homo sapiens) (UniProt Q00613). Description: ATG_HSE_CIS: Attagene CIS-FACTORIAL HepG2 Assay for human Heat Shock Transcription Factor 1 (HSE) (AID 2282953). The settings on record: HepG2 HSE cis-reporter, Attagene RNA transcription; actives raise or lower the signal. In outline:
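Endogenous transcription factor activity in transiently transfected HepG2, read as reporter mRNA by RT-PCR with fluorescent capillary electrophoresis after 24 h. Gain or loss of signal fitted versus DMSO baseline.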

A short description of assay [9]: ATG_MRE_CIS: Attagene CIS-FACTORIAL HepG2 Assay for human Metal Responsive Element (MRE) (AID 2282954). The settings on record: HepG2 MRE cis-reporter transcription, Attagene multiplex; actives raise or lower the signal. In a few lines:
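Transient MRTU transfection of HepG2 (FuGene 6); 24 h dosing; total RNA → oligo(dT) RT, PCR, 6-FAM primer extension, HpaI cut, CE. Bidirectional fit vs DMSO.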

A short description of assay [10]: ATG_PBREM_CIS: Attagene CIS-FACTORIAL HepG2 Assay for human Phenobarbital-responsive Enhancer Module (PBREM) (AID 2282955). The settings on record: HepG2 PBREM cis-reporter, Attagene multiplexed transcription; actives raise or lower the signal. In a few lines:
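Readout: reporter mRNA, fluorescent RT-PCR fragments separated by capillary electrophoresis. System: HepG2 transiently transfected with cis-regulated reporter units. Exposure: 24 h. Analysis: bidirectional, DMSO baseline.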

The target of assay [11] is Paired box protein Pax-6 (Homo sapiens) (UniProt P26367). Description: ATG_Pax6_CIS: Attagene CIS-FACTORIAL HepG2 Assay for human Paired Box 6 (PAX6) (AID 2282956). The settings on record: HepG2 CIS-FACTORIAL PAX6 reporter transcription, RNA readout; actives raise or lower the signal. In a few lines:
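After twenty-four hours of chemical exposure, transfected HepG2 cells are harvested for RNA. Cis-promoter reporter transcripts are amplified, fluorescently labelled and sized by capillary electrophoresis, with gain and loss of signal scored against DMSO.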

A short description of assay [12]: ATG_PXRE_CIS: Attagene CIS-FACTORIAL HepG2 Assay for human Pregnane X Receptor Element (PXRE) (AID 2282957). The settings on record: HepG2 Attagene CIS-FACTORIAL PXRE reporter, mRNA; actives raise or lower the signal. In outline:
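Transiently transfected HepG2 cells were dosed and incubated for 24 h. RNA was then isolated, DNase-treated, reverse-transcribed and reporter sequences amplified. Labeled, HpaI-digested fragments were quantified by capillary electrophoresis against DMSO.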

Assay [13] in a line: ATG_PPRE_CIS: Attagene CIS-FACTORIAL HepG2 Assay for human Peroxisome Proliferator-activated Response Element (PPRE) (AID 2282958). The settings on record: HepG2 PPRE cis-element reporter, Attagene transcription factor profiling; actives raise or lower the signal. In outline: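 After human HepG2 hepatoma cells were transiently transfected with cis-promoter reporter constructs, they were exposed to test chemicals for 24 hours. Reporter RNA was then reverse-transcribed, PCR-amplified, FAM-labeled, HpaI-digested and quantified by capillary electrophoresis.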

Assay [14] is described as follows: ATG_RORE_CIS: Attagene CIS-FACTORIAL HepG2 Assay for human RAR-related Orphan Receptor Element (RORE) (AID 2282959). The settings on record: HepG2 Attagene cis-factorial RORE reporter, mRNA; actives raise or lower the signal. In a few lines: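 Measured here: transcript induction of a cis-regulated reporter in HepG2 cells transiently transfected via FuGene 6. After 24 h, RNA was processed by RT-PCR and fluorescent capillary electrophoresis; DMSO defined baseline activity.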

Assay [15] addresses Transcription factor Sp1 (Homo sapiens) (UniProt P08047). Briefly: ATG_Sp1_CIS: Attagene CIS-FACTORIAL HepG2 Assay for human Specificity Protein 1 (Sp1) (AID 2282961). The settings on record: HepG2 Sp1 cis-reporter transcription, actives raise or lower the signal. In outline: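 After transient transfection of HepG2 cells with cis-promoter reporter units and 24 h chemical treatment, reporter transcripts were quantified by RT-PCR and capillary electrophoresis fluorescence. Gain- and loss-of-signal fitted against DMSO.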

Assay [16] in a line: ATG_SREBP_CIS: Attagene CIS-FACTORIAL HepG2 Assay for human Sterol Regulatory Element Binding (SREBP) (AID 2282962). The settings on record: HepG2 Attagene cis-factorial SREBP reporter, mRNA; actives raise or lower the signal. In outline: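 Twenty-four hours after chemical dosing of transfected HepG2 cultures, reporter RNA was converted to cDNA, amplified, end-labelled with 6-FAM and resolved by capillary electrophoresis. Responses were fitted relative to DMSO.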

The target of assay [17] is Signal transducer and activator of transcription 3 (Homo sapiens) (UniProt P40763). Briefly: ATG_STAT3_CIS: Attagene CIS-FACTORIAL HepG2 Assay for human Signal Transducer and Activator of Transcription 3 (STAT3) (AID 2282963). The settings on record: HepG2, Attagene cis-factorial STAT3 reporter transcription; actives raise or lower the signal. In a few lines: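 Endogenous STAT3-responsive cis-element activity was read in transiently transfected HepG2 cells after 24 h treatment. Reporter transcripts were quantified via RT-PCR and capillary electrophoresis, with DMSO as negative control and bidirectional curve fitting.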

Assay [18] can be described thus: ATG_TA_CIS: Attagene CIS-FACTORIAL HepG2 Assay for human TA Basal Promoter (AID 2282964). The settings on record: HepG2 Attagene CIS-factorial TA basal promoter reporter; actives raise or lower the signal. In outline: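 Background-control readout: TA basal promoter reporter mRNA, fitted in both directions relative to DMSO. Measured by RT-PCR and capillary electrophoresis 24 hours after treating HepG2 human liver cells transiently carrying multiplexed cis-regulated reporter constructs.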

Assay [19] has as its target Hypoxia-inducible factor 1-alpha (Homo sapiens) (UniProt Q16665). Briefly: ATG_HIF1a_CIS: Attagene CIS-FACTORIAL HepG2 Assay for human Hypoxia Inducible Factor 1 (HIF1A) (AID 2282951). The settings on record: HepG2 Attagene cis-factorial HIF1a reporter transcription; actives raise or lower the signal. In a few lines: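 Endogenous-TF cis reporter readout, human HepG2 cells, 24 h incubation; mRNA detected via RT-PCR and capillary electrophoresis fluorescence; DMSO-normalised bidirectional fitting.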

Assay [20] in a line: ATG_Sox_CIS: Attagene CIS-FACTORIAL HepG2 Assay for human SRY-box transcription factor (SOX) (AID 2282960). The settings on record: HepG2 Attagene cis-factorial SOX reporter, mRNA; actives raise or lower the signal. In outline: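 Using transiently transfected HepG2 cells, reporter transcription driven by cis elements was assessed 24 h after dosing. Signal was fluorescence of capillary-separated RT-PCR products, with DMSO defining baseline activity.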

Each structure is given as a SMILES string. Activity calls are given as the source filed them. How the source made its calls: active means hit-call score of the fitted dose curve at least 0.9, where 1 is the maximum; inactive means score below 0.9.

Chain of Paired box protein Pax-6 (Homo sapiens) (P26367 whole entry, looked up): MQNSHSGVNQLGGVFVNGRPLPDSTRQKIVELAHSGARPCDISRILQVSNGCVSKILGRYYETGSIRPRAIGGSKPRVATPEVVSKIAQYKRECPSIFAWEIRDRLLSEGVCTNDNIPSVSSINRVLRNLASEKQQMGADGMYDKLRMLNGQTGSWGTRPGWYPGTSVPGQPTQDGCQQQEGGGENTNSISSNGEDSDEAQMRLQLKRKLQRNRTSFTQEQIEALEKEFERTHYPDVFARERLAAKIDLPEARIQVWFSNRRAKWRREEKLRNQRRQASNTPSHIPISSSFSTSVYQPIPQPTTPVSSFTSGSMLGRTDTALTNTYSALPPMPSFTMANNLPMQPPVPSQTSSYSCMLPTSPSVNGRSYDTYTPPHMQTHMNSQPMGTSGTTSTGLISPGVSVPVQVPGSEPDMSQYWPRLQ
Chain of Heat shock factor protein 1 (Homo sapiens) (Q00613 whole entry, looked up): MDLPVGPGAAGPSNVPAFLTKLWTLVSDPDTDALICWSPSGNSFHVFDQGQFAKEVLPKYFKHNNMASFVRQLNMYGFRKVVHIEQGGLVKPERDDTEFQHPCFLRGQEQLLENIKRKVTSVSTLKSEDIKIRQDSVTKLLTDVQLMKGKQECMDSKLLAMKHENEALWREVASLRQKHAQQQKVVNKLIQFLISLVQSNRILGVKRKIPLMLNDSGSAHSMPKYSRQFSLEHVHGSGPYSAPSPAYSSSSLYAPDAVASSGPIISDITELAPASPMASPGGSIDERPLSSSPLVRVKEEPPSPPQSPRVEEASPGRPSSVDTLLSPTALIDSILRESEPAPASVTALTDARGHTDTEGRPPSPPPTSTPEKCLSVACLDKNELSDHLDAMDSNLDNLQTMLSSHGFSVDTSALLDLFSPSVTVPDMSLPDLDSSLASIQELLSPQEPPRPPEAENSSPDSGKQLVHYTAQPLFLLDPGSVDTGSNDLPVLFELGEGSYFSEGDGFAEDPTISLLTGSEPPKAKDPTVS
Chain of Transcription factor Sp1 (Homo sapiens) (P08047 whole entry, looked up): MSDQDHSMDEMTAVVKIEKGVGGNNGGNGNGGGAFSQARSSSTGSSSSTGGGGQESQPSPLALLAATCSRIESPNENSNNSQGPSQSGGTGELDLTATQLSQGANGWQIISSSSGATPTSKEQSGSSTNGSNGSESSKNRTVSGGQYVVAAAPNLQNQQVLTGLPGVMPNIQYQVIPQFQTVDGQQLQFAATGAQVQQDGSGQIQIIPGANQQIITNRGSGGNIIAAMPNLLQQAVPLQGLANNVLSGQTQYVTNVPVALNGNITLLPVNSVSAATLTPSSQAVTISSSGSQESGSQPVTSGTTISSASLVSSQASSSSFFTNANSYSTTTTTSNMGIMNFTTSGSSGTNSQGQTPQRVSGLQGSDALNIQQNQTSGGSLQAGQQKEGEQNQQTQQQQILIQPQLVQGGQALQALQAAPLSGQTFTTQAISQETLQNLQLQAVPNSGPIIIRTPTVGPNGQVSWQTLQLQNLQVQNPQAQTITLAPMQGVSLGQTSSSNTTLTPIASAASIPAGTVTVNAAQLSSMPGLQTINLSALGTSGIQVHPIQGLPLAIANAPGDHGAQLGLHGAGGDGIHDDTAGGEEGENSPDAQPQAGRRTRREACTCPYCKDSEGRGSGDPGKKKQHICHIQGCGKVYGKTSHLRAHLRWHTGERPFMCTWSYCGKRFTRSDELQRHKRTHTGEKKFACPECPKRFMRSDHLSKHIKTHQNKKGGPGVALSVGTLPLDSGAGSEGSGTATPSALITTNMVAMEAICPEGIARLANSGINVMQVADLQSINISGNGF
Chain of Hypoxia-inducible factor 1-alpha (Homo sapiens) (Q16665 whole entry, looked up): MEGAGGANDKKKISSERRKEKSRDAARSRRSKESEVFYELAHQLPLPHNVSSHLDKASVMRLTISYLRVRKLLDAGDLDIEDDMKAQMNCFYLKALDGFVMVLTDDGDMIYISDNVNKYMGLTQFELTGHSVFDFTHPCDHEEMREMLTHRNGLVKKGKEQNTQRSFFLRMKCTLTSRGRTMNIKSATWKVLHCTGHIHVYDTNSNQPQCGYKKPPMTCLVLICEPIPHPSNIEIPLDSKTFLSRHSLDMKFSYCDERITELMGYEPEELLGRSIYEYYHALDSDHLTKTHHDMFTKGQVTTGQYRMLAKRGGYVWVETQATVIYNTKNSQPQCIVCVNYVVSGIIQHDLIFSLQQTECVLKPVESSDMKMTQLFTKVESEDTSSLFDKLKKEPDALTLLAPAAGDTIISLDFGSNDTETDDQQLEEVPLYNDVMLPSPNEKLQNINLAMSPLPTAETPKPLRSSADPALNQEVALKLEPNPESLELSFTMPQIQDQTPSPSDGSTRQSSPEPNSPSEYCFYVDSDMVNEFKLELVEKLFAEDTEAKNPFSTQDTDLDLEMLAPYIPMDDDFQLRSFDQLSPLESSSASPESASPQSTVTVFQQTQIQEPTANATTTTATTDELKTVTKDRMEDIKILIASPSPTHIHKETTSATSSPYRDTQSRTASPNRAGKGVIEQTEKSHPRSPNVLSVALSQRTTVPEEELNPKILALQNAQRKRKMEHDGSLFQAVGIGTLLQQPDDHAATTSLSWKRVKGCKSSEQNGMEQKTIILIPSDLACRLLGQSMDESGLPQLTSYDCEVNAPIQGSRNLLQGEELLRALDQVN
Chain of Bile acid receptor (Homo sapiens) (Q96RI1 whole entry, looked up, the tested form may be a part): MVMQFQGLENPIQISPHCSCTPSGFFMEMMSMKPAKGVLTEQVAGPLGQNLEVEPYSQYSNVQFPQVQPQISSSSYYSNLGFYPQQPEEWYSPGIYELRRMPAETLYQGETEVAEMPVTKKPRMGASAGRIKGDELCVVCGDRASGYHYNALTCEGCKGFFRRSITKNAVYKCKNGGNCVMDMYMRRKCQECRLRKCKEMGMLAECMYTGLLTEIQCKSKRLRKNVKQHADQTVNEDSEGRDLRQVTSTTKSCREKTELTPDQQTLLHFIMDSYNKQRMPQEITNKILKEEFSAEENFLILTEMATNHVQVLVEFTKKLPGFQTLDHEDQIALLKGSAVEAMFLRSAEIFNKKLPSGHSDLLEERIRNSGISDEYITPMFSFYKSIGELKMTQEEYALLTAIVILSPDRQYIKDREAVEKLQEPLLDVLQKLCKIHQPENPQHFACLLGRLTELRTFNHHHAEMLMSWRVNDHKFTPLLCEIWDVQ
Chain of Signal transducer and activator of transcription 3 (Homo sapiens) (P40763 whole entry, looked up): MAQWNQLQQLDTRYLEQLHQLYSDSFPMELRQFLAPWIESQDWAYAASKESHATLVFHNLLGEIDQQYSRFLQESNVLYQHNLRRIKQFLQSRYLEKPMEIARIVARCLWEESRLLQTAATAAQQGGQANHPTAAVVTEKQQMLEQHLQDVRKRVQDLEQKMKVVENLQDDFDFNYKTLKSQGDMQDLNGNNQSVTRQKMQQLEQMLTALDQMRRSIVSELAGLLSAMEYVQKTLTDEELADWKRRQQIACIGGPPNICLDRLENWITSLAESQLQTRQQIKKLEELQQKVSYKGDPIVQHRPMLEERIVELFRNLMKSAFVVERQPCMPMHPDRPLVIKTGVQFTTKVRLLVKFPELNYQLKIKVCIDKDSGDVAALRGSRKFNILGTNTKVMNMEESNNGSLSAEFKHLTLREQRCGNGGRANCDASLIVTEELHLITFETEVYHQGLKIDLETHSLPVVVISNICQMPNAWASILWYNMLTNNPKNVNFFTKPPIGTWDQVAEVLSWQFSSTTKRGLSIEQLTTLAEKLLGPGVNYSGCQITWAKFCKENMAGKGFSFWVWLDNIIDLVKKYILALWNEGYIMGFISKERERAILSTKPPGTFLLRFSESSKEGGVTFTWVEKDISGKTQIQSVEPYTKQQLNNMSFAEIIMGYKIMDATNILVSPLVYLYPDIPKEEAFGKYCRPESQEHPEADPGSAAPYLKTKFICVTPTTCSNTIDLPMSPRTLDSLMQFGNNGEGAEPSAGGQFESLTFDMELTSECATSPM
Chain of Hepatocyte nuclear factor 6 (Homo sapiens) (Q9UBC0 whole entry, looked up, the tested form may be a part): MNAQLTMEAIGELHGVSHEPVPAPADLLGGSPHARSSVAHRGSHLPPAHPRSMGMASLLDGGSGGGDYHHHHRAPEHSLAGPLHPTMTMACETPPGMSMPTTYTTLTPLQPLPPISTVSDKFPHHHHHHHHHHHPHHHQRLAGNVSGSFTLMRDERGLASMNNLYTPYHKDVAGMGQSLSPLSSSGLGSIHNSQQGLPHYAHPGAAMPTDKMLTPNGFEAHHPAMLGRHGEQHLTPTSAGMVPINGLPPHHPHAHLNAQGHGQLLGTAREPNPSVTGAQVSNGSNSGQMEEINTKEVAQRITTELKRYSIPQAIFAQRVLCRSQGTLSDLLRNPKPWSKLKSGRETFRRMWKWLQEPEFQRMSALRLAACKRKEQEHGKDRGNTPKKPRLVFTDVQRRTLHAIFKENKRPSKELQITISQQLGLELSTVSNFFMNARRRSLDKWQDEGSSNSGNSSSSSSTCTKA

Consider `C=CC/C=C/C/C=C/C/C=C/C`, for which the compound was classed as inactive in assay [1], in [2], in [3], in assay [4], in assay [5] and in assay [6]. The result in assay [7], in assay [8], in [9], in assay [10], in assay [11] and in assay [12] was inactive. Moreover, the compound was classed as inactive in [13], in [14], in [15], in assay [16], in assay [17] and in assay [18].

By AC50 is commonly meant the concentration at which the activity in the assay is half-maximal. For the compound `CCN(CC)c1ccc2c(C)cc(=O)oc2c1`, the outcome in assay [1], in assay [2], in [3], in [4], in assay [5] and in assay [6] was inactive. The outcome in [19], in assay [8], in assay [10], in assay [14], in assay [15] and in assay [17] was inactive. For the same compound, in assay [18], the compound was called inactive. In addition, the AC50 was 71.9 µM (active) in assay [9], 65.9 µM (active) in assay [11], 2.92 µM (active) in assay [12] and 50.2 µM (active) in [13].

`C=CC(=O)OCC(F)(F)C(F)(F)C(F)(F)C(F)(F)C(F)(F)C(F)(F)C(F)(F)F`: the outcome in assay [1], in assay [2], in assay [3], in assay [4], in assay [5] and in assay [6] was inactive. Also, the result in assay [19], in assay [8], in [9], in assay [10], in [11] and in [12] was inactive. Also, the result in assay [13], in assay [20], in assay [15], in assay [16], in assay [17] and in assay [18] was inactive.

Consider `C=CC(=O)OCC(F)(F)C(F)(F)C(F)(F)C(F)(F)COC(=O)C=C`, for which the AC50 was 81.1 µM (active) in [1]; 61.4 µM (active) in assay [4]; 33.8 µM (active) in assay [19]; 60.3 µM (active) in assay [7]; 79 µM (active) in [8]; 56.7 µM (active) in assay [9]. Also, the AC50 is 62.1 µM (active) in assay [11], 40.3 µM (active) in [14], 44.7 µM (active) in assay [15] and 72.4 µM (active) in assay [16]. The result in assay [2], in assay [3], in assay [5], in assay [6], in assay [10] and in [12] was inactive. In addition, the call in assay [13], in assay [17] and in [18] was inactive.

As for `O=C(O)C(F)(F)C(F)(F)C(F)(F)F`, the call in [1], in [2], in assay [3], in assay [4], in assay [5] and in [6] was inactive. Further, the compound was called inactive in assay [19], in [7], in [8], in assay [9], in assay [10] and in [11]. Also, the compound was classed as inactive in [12], in assay [13], in assay [20], in assay [15], in assay [16] and in [17]. In addition, the result in assay [18] was inactive.

Turning to `CC(C)c1ccccc1N`, the call in assay [1], in assay [2], in assay [3], in assay [4], in [5] and in assay [6] was inactive. Further, the call in assay [19], in [8], in [9], in assay [10], in assay [11] and in assay [13] was inactive. Further, the call in assay [15], in [17] and in [18] was inactive. For the same compound, the AC50 in assay [12] was 34.9 µM (active).

As to `O=C(O)C(F)(F)C(F)(F)C(F)(F)C(F)(F)C(F)(F)C(F)(F)C(F)(F)C(F)(F)C(F)(F)C(F)(F)C(F)(F)C(F)(F)F`, the result in [1], in assay [2], in assay [4], in assay [5], in assay [7] and in [9] was inactive. Moreover, the result in [10], in assay [11], in assay [12], in [13], in [14] and in assay [20] was inactive. Further, the compound was classed as inactive in assay [15], in assay [16], in [17] and in assay [18].
